SMARCA2 activ: activators of SMARCA2 function | MG213 cells, MMTV-luciferase reporter, dexamethasone, overnight | activation, % at 9.1 µM | hit rate 1% among 370,000 | AID 652017; in the data active means activation above about 7.8%;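 further: 0% = vehicle wells and 100% = reference activator wells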
proKLK7 act: activates the human kallikrein-7 zymogen. activation, % at 7 µM. P49862. purified proKLK7, EDANS-DABCYL substrate fluorescence; 100% is mature enzyme control, 0% vehicle. hit rate 0.9% among 370,000;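 active means activation above the mean of all tested compounds plus 3 SD, computed per campaign excluding outliers beyond control limits, cut at about 13% in these data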
Target sequence (P49862 whole entry, looked up): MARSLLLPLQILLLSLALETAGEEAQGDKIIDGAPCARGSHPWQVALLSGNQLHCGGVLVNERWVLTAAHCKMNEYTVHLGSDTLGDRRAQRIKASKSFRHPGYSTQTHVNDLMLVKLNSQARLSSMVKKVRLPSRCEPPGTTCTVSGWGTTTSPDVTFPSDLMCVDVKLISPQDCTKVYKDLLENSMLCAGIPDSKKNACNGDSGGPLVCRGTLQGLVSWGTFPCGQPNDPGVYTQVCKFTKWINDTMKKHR
FAS-TE inh: FAS thioesterase (human) inhibition; P49327; hit rate 0.67% among 360,000; inhibition, % at 15 µM; AID 602261; recombinant FAS-TE, OMFH fluorogenic substrate, fluorescence endpoint;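 active means compounds whose normalised, plate-corrected inhibition of enzyme fluorescence in the single-dose primary screen is 50% or more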;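 further: 0% = DMSO with enzyme and 100% = substrate without enzyme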
GAA850 FXN act: activators of GAA850 frataxin (FXN) promoter. hit rate 0.56% among 360,000. HEK293 lucGAA850 FXN promoter luciferase reporter, 24 h; percent of 10 µM SAHA response. activation, % at 6 µM;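 active means activation above the average of all compounds screened plus 3 SD, cutoff fixed separately per campaign, cut at about 7.5% in these data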;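 further: 0% = DMSO wells and 100% = 10 µM SAHA wells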
GAA30 FXN cntr: activates GAA30 frataxin promoter, counter-screen for GAA850 activators. shares compounds with GAA850 FXN act. HEK293 lucGAA30 FXN promoter luciferase, 24 h; DMSO = 0%, 5 µM ipriflavone = 100%. activation, % at 6 µM. hit rate 66% among 1,900. AID 588350;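 active means mean activation above the mean of solvent-only control wells plus 3 SD, cut at about 22% in these data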;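 further: counterscreen of GAA850 promoter hits where activity marks nonselective or luminescence artifacts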
FXN GAA850 conf: confirmation of GAA850 frataxin (FXN) promoter activators | shares compounds with GAA850 FXN act | HEK293 lucGAA850 FXN promoter luciferase reporter, 24 h; 100% = activation by SAHA | activation, % at 6 µM | hit rate 86% among 1,900 | AID 588351;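 active means mean activation above a set limit taken from the primary screen, cut at about 8% in these data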;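 further: 0% = DMSO wells and 100% = 10 µM SAHA wells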
* hit, by the source's call; · = not tested or not shown. Sampled rows, rich in hits. Any-hit rate of the full collection: about 2.9%.

SMILES	SMARCA2 activ	proKLK7 act	FAS-TE inh	GAA850 FXN act	GAA30 FXN cntr	FXN GAA850 conf
Cc1nc(-c2nc(-c3c(C(=O)NN)noc3C)cs2)cs1	4.8	0.1	-3.3	8.3*	87.9*	26.8*
CCOC(=O)Cn1c(C(=O)OCC)cc2sccc21	-3.9	0.1	-0.8	1.6	·	·
COc1cccc(-c2nnc3sc(-c4ccco4)nn23)c1	1.4	0.5	0.1	2.6	·	·
CC(C)Nc1oc(-c2cccc3ccccc23)nc1C#N	7.6	-214.1	25.7	8.6*	96.6*	35.7*
COc1ccc(OCC(=O)NNC(=O)c2c(-c3ccccc3Cl)noc2C)cc1	-0.6	0.3	-6.0	-1.2	·	·
CC(C)CCn1c(SCC(N)=O)nc2c1c(=O)n(C)c(=O)n2C	-0.3	0.0	-0.6	10.9*	18.3	9.7*
C=CCNc1nc(Cl)nc(Nc2ccc(OC)cc2)n1	3.1	-0.3	-0.5	8.1*	63.9*	25.0*
COC(=O)[C@@]1(Cc2ccc(OC)cc2)[C@H]2c3cc(C(=O)N4CCCC4)n(Cc4ccc(C)o4)c3C[C@H]2CN1C(=O)c1ccccc1	-1.0	0.5	·	·	·	·
CCOC(=O)CS(=O)(=O)c1nc(-c2ccc(F)cc2)cc(C(F)(F)F)n1	·	·	28.3	21.4*	-77.3	-24.4
Cc1nc2ccccn2c(=O)c1NC(=O)COc1ccccc1	4.4	0.5	-3.6	-1.6	·	·
COc1ccc2nc(C)cc(NCCN3CCOCC3)c2c1	-0.3	0.9	-3.3	0.6	·	·
COc1cccc2sc(N(C)c3ccccc3)nc12	3.3	-0.3	8.1	7.7*	106.6*	30.9*
Cc1ccc(CNc2ncnc3c2cnn3-c2ccccc2)cc1	0.1	-0.7	-8.1	3.3	·	·
CCCCNCCOCCOc1ccc(C)cc1Br	0.3	0.1	-11.1	-1.1	·	·
COc1cccc(NC(=O)c2nc(S(C)(=O)=O)ncc2Cl)c1	-11.5	0.8	18.3	49.5*	69.0*	26.9*
COc1ccc(S(=O)(=O)NCCOc2ccccc2)cc1OC	-0.5	-0.3	-6.5	1.0	·	·
CCN(CC)C(=O)CC(c1ccc(N(C)C)cc1)c1c(OC)cc(OC)c2c(-c3ccccc3)cc(=O)oc12 (stereo unspecified)	-1.1	0.4	25.8	2.1	·	·
O=S1(=O)CCN(c2ccccc2CC(c2c[nH]c3ccccc23)c2c[nH]c3ccccc23)CC1	0.1	-0.8	32.1	16.2*	41.6*	21.1*
O=C(COC(=O)c1cccnc1)c1ccc(Cl)cc1	-0.8	-0.1	-2.1	11.1*	21.9*	5.2
CC1=CC(=C2C(=O)c3ccccc3C2=O)C=C(C)N1C	1.4	0.2	-5.6	8.2*	111.2*	33.9*
Cc1cc(NC(=O)C(C)SCC(=O)Nc2cc(C(F)(F)F)ccc2N2CCOCC2)no1 (stereo unspecified)	-3.6	0.0	-3.0	8.8*	26.2*	12.8*
Cc1[nH]c2ccc(-c3n[nH]c(=S)n3Cc3ccccc3)cc2c1C	0.2	-0.1	5.5	2.1	·	·
COc1ccc(OC)c(/C=N/N(C)c2ccccc2)c1	0.4	-0.3	21.5	7.9*	127.2*	43.0*
CCOC(=O)c1ccccc1NC(=O)Nc1ccc(OC)c(OC)c1	-4.1	-0.3	-7.3	9.6*	17.4	10.5*
COc1cc(Cl)c(C)cc1NC(=O)CCNC(=O)c1ccco1	2.6	0.3	-2.1	0.6	·	·
SMILES	SMARCA2 activ	proKLK7 act	FAS-TE inh	GAA850 FXN act	GAA30 FXN cntr	FXN GAA850 conf
O=C1NC(Cc2ccc(O)cc2)c2nc3cc(F)c(F)cc3c(=O)n2-c2cc3ccccc3cc21 (stereo unspecified)	-4.4	-1.5	18.3	-5.1	·	·
COc1ccc(C2CC(=O)C(c3ccccc3C)=CN2Cc2ccccc2)cc1 (stereo unspecified)	-4.8	-0.9	·	·	·	·
COc1ccc(CNC(=O)Nc2nnc([C@H]3C[C@H](O)[C@@H](CO)O3)s2)cc1	-3.3	-0.5	-7.2	-0.8	·	·
CC1CCc2onc(C(=O)O)c2C1 (stereo unspecified)	-0.6	0.3	-5.7	1.3	·	·
Cc1cccc(C2=NN(c3ccccc3)[C@H](CO)[C@H]2c2ccccc2)c1	·	·	24.3	2.1	·	·
Cc1c(C)n2c(SCC(=O)NC3CCCCC3)nnc2[nH]c1=O	-4.9	-0.7	-7.5	0.3	·	·
COc1ccc(Cl)cc1C(=O)NN=C1CCCC1	-4.0	0.9	2.0	2.8	·	·
COc1ccc(C2=C(N)c3ccccc3C2=O)cc1	·	·	-8.2	7.7*	102.1*	33.5*
